In general, inhibition refers to the drop in the measured response relative to a control, in per cent.

These results are taken from ChEMBL document CHEMBL1961873, “Compounds: GSK PKIS; Assays: Nanosyn kinase panel” (2012).

Experiment [1] concerns the target RAF proto-oncogene serine/threonine-protein kinase (Homo sapiens) (UniProt P04049). To be noted: at 1 µM.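 Further: values are the mean percent inhibition of CRAF.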
The target of experiment [2] is T1, Interleukin-1 receptor-associated kinase 4 (Homo sapiens) (UniProt Q9NWZ3).
T1 sequence (whole entry): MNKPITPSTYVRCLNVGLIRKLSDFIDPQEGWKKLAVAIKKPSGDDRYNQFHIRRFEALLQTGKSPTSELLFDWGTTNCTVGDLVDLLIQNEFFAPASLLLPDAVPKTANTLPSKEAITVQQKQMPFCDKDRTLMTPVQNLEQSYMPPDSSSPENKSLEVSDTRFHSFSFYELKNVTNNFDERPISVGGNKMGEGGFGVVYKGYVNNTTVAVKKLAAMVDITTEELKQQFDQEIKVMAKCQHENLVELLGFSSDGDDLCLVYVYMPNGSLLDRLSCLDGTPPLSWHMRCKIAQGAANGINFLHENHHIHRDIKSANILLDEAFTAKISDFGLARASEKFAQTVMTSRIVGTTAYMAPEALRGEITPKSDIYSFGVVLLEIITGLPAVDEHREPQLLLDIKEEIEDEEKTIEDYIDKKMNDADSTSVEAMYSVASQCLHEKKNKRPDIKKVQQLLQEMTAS
To be noted: at 0.1 µM.

The target of experiment [3] is T1, Interleukin-1 receptor-associated kinase 4 (Homo sapiens). To be noted: at 1 µM.
Experiment [4] has as its target Leucine-rich repeat serine/threonine-protein kinase 2 (Homo sapiens) (UniProt Q5S007). Particulars: at 0.1 µM.
Experiment [5] shares this target. To be noted: at 1 µM.
For experiment [6], the system named is Leucine-rich repeat serine/threonine-protein kinase 2 (Homo sapiens), Q5S007 [G2019S]. Particulars: at 0.1 µM.
Leucine-rich repeat serine/threonine-protein kinase 2 (Homo sapiens), Q5S007 [G2019S], sequence (Q5S007 whole entry G2019S): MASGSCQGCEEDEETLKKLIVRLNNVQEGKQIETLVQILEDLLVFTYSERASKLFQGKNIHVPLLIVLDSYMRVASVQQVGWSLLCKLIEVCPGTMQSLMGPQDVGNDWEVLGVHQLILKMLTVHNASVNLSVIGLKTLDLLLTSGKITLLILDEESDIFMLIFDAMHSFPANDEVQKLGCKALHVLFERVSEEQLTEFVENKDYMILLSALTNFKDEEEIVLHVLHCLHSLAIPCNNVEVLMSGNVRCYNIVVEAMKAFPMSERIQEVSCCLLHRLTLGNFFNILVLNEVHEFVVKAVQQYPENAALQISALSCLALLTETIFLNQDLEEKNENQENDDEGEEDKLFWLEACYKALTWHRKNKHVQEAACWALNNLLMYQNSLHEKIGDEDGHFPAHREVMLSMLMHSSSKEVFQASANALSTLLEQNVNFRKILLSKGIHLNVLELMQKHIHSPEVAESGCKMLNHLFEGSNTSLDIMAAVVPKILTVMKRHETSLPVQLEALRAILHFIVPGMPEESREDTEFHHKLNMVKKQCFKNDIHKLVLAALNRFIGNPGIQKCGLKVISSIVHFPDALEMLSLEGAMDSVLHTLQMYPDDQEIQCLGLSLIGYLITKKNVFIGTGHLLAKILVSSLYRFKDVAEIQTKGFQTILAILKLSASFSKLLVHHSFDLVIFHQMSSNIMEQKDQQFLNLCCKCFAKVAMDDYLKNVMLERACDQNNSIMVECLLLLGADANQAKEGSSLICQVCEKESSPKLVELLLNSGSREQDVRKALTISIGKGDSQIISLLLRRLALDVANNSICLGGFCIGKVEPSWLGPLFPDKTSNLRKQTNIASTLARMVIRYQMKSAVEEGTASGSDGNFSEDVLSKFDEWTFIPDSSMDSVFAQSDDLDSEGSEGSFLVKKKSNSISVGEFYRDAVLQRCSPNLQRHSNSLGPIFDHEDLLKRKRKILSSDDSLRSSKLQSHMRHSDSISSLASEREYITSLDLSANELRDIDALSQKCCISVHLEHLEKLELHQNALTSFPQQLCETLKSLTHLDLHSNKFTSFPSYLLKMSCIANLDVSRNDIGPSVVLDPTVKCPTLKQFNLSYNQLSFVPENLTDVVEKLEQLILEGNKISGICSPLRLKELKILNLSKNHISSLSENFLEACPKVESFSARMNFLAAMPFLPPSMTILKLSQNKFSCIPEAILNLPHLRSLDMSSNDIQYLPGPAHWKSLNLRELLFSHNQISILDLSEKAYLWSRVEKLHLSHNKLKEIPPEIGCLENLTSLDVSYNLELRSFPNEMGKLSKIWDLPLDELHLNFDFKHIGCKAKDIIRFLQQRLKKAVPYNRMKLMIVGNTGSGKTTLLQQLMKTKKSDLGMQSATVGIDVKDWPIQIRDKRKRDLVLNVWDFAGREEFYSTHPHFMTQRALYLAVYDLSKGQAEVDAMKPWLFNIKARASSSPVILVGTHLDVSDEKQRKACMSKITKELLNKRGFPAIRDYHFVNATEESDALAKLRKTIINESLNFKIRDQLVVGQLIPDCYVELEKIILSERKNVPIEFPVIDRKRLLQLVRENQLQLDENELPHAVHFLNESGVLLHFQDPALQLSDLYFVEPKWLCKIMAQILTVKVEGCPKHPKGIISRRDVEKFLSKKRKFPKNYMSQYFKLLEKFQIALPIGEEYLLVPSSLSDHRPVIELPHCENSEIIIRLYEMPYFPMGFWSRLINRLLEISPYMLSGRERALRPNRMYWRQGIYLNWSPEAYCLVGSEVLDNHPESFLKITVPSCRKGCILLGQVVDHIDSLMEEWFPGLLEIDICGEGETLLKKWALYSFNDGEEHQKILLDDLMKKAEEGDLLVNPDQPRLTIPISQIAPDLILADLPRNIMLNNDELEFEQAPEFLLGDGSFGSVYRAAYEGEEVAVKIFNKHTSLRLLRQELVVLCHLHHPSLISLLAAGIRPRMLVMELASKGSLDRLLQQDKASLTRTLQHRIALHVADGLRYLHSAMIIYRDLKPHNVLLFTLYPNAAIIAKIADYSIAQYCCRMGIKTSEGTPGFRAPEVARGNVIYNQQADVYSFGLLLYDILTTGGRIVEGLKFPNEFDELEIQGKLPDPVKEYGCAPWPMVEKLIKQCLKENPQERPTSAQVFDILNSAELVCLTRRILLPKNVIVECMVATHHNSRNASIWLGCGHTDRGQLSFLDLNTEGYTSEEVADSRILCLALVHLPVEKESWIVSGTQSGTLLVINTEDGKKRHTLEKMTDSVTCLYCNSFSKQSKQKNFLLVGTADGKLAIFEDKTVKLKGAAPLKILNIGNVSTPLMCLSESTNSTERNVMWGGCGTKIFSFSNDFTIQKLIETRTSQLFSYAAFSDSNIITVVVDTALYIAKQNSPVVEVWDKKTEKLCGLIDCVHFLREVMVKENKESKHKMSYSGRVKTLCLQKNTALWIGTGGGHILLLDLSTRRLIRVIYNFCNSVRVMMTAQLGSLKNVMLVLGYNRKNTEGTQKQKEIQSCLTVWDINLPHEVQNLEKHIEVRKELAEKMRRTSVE
Experiment [7] shares this test system. Particulars: at 1 µM.

SMILES strings stand for the structures.

RAF proto-oncogene serine/threonine-protein kinase (Homo sapiens), sequence (P04049 whole entry): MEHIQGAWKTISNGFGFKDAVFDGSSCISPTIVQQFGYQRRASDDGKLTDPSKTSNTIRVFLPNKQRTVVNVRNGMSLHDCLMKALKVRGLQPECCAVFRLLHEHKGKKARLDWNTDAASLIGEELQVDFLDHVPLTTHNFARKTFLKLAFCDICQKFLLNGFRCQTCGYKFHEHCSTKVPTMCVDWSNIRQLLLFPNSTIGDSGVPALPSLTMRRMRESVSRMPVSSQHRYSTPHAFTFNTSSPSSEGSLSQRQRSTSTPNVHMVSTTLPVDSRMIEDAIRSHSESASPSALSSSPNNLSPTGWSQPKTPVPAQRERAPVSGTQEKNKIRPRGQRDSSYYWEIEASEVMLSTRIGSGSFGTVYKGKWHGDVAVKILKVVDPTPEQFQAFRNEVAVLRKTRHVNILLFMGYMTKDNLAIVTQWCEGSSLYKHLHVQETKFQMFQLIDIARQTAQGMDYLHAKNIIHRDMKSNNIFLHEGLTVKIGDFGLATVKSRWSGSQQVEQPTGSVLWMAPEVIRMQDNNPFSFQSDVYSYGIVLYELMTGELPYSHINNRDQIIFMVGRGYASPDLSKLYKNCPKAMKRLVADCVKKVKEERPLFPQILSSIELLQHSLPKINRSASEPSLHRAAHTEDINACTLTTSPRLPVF
Leucine-rich repeat serine/threonine-protein kinase 2 (Homo sapiens), sequence (Q5S007 whole entry): as the sequence (Q5S007 whole entry G2019S) above, with S2019G counted along it

For the compound `CCn1c(-c2nonc2N)nc2c(C#CCN)ncc(OCCCN)c21`, the inhibition in experiment [1] is 1.98%; in experiment [2] it was 1.9%; in experiment [3] it was -2%; in experiment [4], 3.78%; in experiment [5] it was 5.71%; in experiment [6], 4.23%. For the same compound, the inhibition in experiment [7] is 12.1%.
Consider `NS(=O)(=O)c1ccc(-c2ccc3c(NC(=O)C4CC4)n[nH]c3c2)cc1`, for which the inhibition in experiment [1] is 9.01%; in experiment [2], -1.93%; in experiment [3] it was 1.48%; in experiment [4], 2.77%; in experiment [5] it was 2.56%; in experiment [6], 3.47%. The inhibition in experiment [7] stood at 7.51%.
In the case of `CCn1c(-c2nonc2N)nc2c(C#CC(C)(C)O)ncc(OC[C@@H]3CCCN3)c21`, the inhibition in experiment [1] was 0.33%; in experiment [2], 0.18%; in experiment [3], 0.53%; in experiment [4], 0.96%; in experiment [5], 7.88%; in experiment [6] it was 2.98%. For the same compound, the inhibition in experiment [7] was determined as 12.5%.
With `NC(=O)c1sc(-n2cnc3cc(C(F)(F)F)ccc32)cc1OCc1ccccc1Br`, the inhibition in experiment [1] turned out to be 5.05%; in experiment [2] it was 0.4%; in experiment [3], 1.13%; in experiment [4] it was 3.39%; in experiment [5], 6.23%; in experiment [6] it was 3.66%. Besides, the inhibition in experiment [7] is 6.47%.
Regarding `CCn1c(-c2nonc2N)nc2c(C#CC(C)(C)O)ncc(OCC3CCNCC3)c21`, the inhibition in experiment [1] was 1.08%; in experiment [2] it was -1.36%; in experiment [3], 1.24%; in experiment [4] it was -2.92%; in experiment [5], 5%; in experiment [6], 1.31%. The inhibition in experiment [7] came out at 16.7%.
As for `COc1cccc(-n2ncc3c(N/N=C/c4ccncc4)ncnc32)c1`, the inhibition worked out at 3.93% in experiment [1]; 2.61% in experiment [2]; 4.07% in experiment [3]; 4.32% in experiment [4]; 16.6% in experiment [5]; 7.97% in experiment [6]. Further, the inhibition in experiment [7] was 37.4%.
As for `COc1cccc(COc2cc(-n3cnc4ccccc43)sc2C(N)=O)c1`, the inhibition in experiment [1] was 0.06%; in experiment [2], -1.12%; in experiment [3] it was -1.16%; in experiment [4], 2.35%; in experiment [5], 14.6%; in experiment [6] it was 5.15%. Also, the inhibition in experiment [7] turned out to be 31.2%.
Take `COc1cc(C=NNc2ncnc3c2cnn3Cc2ccccc2)ccc1O`: the inhibition in experiment [1] was 8.55%; in experiment [2], 1.48%; in experiment [3] it was -1.52%; in experiment [4], -2.34%; in experiment [5], 3.59%; in experiment [6] it was 1.06%. Moreover, in experiment [7], the inhibition worked out at 10.1%.
Regarding `CCn1c(-c2nonc2N)nc2c(C#CC(C)(C)O)nc(O[C@@H](CN)c3ccccc3)cc21`, the inhibition is -0.12% in experiment [1]; 2.57% in experiment [2]; -0.97% in experiment [3]; 1.02% in experiment [4]; 12.4% in experiment [5]; 5.6% in experiment [6]. For the same compound, the inhibition in experiment [7] is 35.9%.
As to `Fc1ccc(-c2ncn(C3CCNCC3)c2-c2ccnc(Oc3ccccc3)n2)cc1`, the inhibition in experiment [1] is 1.07%; in experiment [2], 0.54%; in experiment [3], 0.35%; in experiment [4] it was -5.14%; in experiment [5] it was -7.49%; in experiment [6] it was -2.28%. For the same compound, the inhibition in experiment [7] was -0.98%.
As to `Cc1cc(-c2ccco2)cc(C)c1/C=C/c1cncc(-c2nn[nH]n2)c1`, the inhibition in experiment [1] is -5.34%; in experiment [2], -0.17%; in experiment [3], -0.12%; in experiment [4], 4.45%; in experiment [5], 8.02%; in experiment [6], 5.52%. In addition, in experiment [7], the inhibition worked out at 5.78%.
In the case of `COc1cc2c(cc1Nc1nc(Nc3ccsc3C(N)=O)c3cc[nH]c3n1)N(C(=O)CN(C)C)CCC2`, the inhibition in experiment [1] was -4.6%; in experiment [2], -1.66%; in experiment [3], -1.26%; in experiment [4], 80.8%; in experiment [5], 86.2%; in experiment [6], 63%. Moreover, in experiment [7], the inhibition worked out at 61.2%.
Consider `Nc1nonc1-c1nc2cnccc2n1C1CCCCC1`, for which the inhibition in experiment [1] is 13.7%; in experiment [2] it was 2.08%; in experiment [3], -1.3%; in experiment [4], 4.67%; in experiment [5], 20%; in experiment [6], 9.49%. For the same compound, the inhibition in experiment [7] was determined as 45.5%.
Turning to `NS(=O)(=O)c1ccc(N/C=C2\C(=O)Nc3ccc4ncsc4c32)cc1`, the inhibition in experiment [1] is 0.21%; in experiment [2], 1.82%; in experiment [3], 2.58%; in experiment [4], 17.8%; in experiment [5], 58.6%; in experiment [6], 29.4%. For the same compound, the inhibition in experiment [7] came out at 58.9%.
